Results filed as inconclusive are left out. Entries that show only a call come without a potency. A number with no mark means an inactive call. Activity calls are given as the source filed them. Calls follow the shape of the dose curve; as a rule, active = well fitted cell-killing curve with a large enough effect in the repeat runs; inconclusive = weak or mixed curves, or effect the other way; inactive = flat fitted curve, though single readings scatter.
Experiments:
[1] = cAMP Responsive Elements (CRE) small molecule antagonists, cell-based qHTS assay: qHTS cell viability counter screen (AID 2060913); also: nearly all actives have a fitted effect of over 40% in size
How it was run: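 Cytotoxicity counter screen multiplexed with the CRE-bla antagonist read: HEK293T cells in DMEM with dialyzed FBS and 25 mM HEPES were treated 3 hrs under 0.25 uM final NKH477, then viability measured by CellTiter-Glo luminescence.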

[2] = cAMP Responsive Elements (CRE) small molecule agonists, cell-based qHTS assay: qHTS cell viability counter screen (AID 2060914);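 also: viability read after 3 h of compound exposure; nearly all actives have a fitted effect of over 50% in size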
How it was run: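 Cytotoxicity counter screen multiplexed with the CRE-bla reporter assay in HEK 293T cells: 3 h compound exposure at 37 °C, followed by CellTiter-Glo luminescence measured in the same wells.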

Row | SMILES | Potency [1] | Potency [2] | viability change, negative = cytotoxic [1] | activity change, negative = cytotoxicity [2]
1 | CC(c1ccc(O)cc1)c1ccc(O)cc1 | inactive | inactive | – | –
2 | O=C(NC(=O)c1c(F)cccc1F)Nc1ccc(Oc2ccc(C(F)(F)F)cc2Cl)cc1F | inactive | inactive | – | –
3 | C[N+]1(C)CCCCC1 | inactive | inactive | – | –
4 | CCCCCCC1CCOC1=O (stereo not drawn) | inactive | inactive | – | –
5 | CC(C)(C#N)N=NC(C)(C)C#N | inactive | inactive | – | –
6 | CC1=C(C(=O)Nc2ccccc2)S(=O)(=O)CCO1 | inactive | inactive | – | –
7 | CC(Oc1ccc(Cl)cc1Cl)C(=O)O (stereo not drawn) | inactive | inactive | – | –
8 | Brc1cccc(-c2ccccc2)c1 | inactive | inactive | – | –
9 | CC1(C)COP(Oc2ccccc2)OC1 | inactive | inactive | – | –
10 | CNC(=O)O/N=C(\SC)C(=O)N(C)C | inactive | inactive | – | –
11 | Cc1ccc2nc3sc(=O)sc3nc2c1 | – | – | 10.1% [at 18.9 µM] | -6.15% [at 18.9 µM]
12 | Cc1c(COC(=O)[C@@H]2[C@H](/C=C(\Cl)C(F)(F)F)C2(C)C)cccc1-c1ccccc1 | inactive | inactive | – | –
13 | O=C(O)C(Cl)(Cl)Cl | inactive | inactive | – | –
14 | Nc1ccccc1Cl | inactive | inactive | – | –
15 | C=CCN=C=S | inactive | inactive | – | –
16 | N#CCCC#N | inactive | inactive | – | –
17 | N#CC(Cl)(Cl)Cl | inactive | inactive | – | –
18 | COc1ccccc1N | inactive | inactive | – | –
19 | ClC(Cl)(Cl)c1ccccc1 | inactive | inactive | – | –
20 | C[C@@H]1C[C@@H]([C@H](O)CC2CC(=O)NC(=O)C2)C(=O)[C@@H](C)C1 | inactive | inactive | – | –
21 | O=C(O)C(F)(F)C(F)(F)C(F)(F)C(F)(F)C(F)(F)C(F)(F)C(F)(F)C(F)(F)F | inactive | inactive | – | –
22 | O=C(O)c1nn(Cc2ccc(Cl)cc2Cl)c2ccccc12 | inactive | inactive | – | –

Row | SMILES | Potency [1] | Potency [2] | viability change, negative = cytotoxic [1] | activity change, negative = cytotoxicity [2]
23 | C=CCc1ccccc1O | inactive | inactive | – | –
24 | c1ccc(-c2ccccc2)cc1 | inactive | inactive | – | –
25 | CCC(=O)Nc1ccc(Cl)c(Cl)c1 | inactive | inactive | – | –
26 | CC(C)C(=O)Cl | inactive | inactive | – | –
27 | COc1ncc(F)c2nc(S(=O)(=O)Nc3c(F)cccc3F)nn12 | inactive | inactive | – | –
28 | NC(=O)CCl | inactive | inactive | – | –
29 | CCC(C)(C)C(=O)OC1=C(c2ccc(Cl)cc2Cl)C(=O)OC12CCCCC2 | inactive | inactive | – | –
30 | C[C@@H](Oc1ccc(Cl)cc1Cl)C(=O)O | inactive | inactive | – | –
31 | CN(C)CCc1c[nH]c2cccc(O)c12 | inactive | inactive | – | –
32 | O=C(Cc1ccccc1)OCCc1ccccc1 | inactive | inactive | – | –
33 | O=C(CBr)c1ccccc1 | inactive | inactive | – | –
34 | COP(=S)(OC)Oc1ccc(SC)c(C)c1 | inactive | inactive | – | –
35 | Clc1ccccc1 | inactive | inactive | – | –
36 | CCCCCCn1cc[n+](C)c1 | inactive | inactive | – | –
37 | N#Cc1c(Cl)c(Cl)c(Cl)c(C#N)c1Cl | inactive | inactive | – | –
38 | BrC(Br)Br | inactive | inactive | – | –
39 | CCCCCCCCCCOC(=O)c1ccccc1C(=O)OCCCCCCCCCC | inactive | inactive | – | –
40 | O=c1oc2ccccc2c(O)c1C(CC(O)c1ccc(-c2ccc(Br)cc2)cc1)c1ccccc1 (stereo not drawn) | inactive | inactive | – | –
41 | CNC(=O)O/N=C/C(C)(C)S(C)(=O)=O | inactive | inactive | – | –
42 | Nc1ccc(N)cc1 | inactive | inactive | – | –
43 | CC(C)c1ccc(O)cc1 | inactive | inactive | – | –
44 | C=CC(N)=O | inactive | inactive | – | –

Row | SMILES | Potency [1] | Potency [2] | viability change, negative = cytotoxic [1] | activity change, negative = cytotoxicity [2]
45 | ClC1=C(Cl)C2(Cl)C3C(Cl)C=CC3C1(Cl)C2(Cl)Cl (stereo not drawn) | inactive | inactive | – | –
46 | N#CNC#N | inactive | inactive | – | –
47 | Cc1ncc(C[n+]2csc(CCO)c2C)c(N)n1 | inactive | inactive | – | –
48 | CCCCn1cc[n+](C)c1 (tested in a mixture with another compound) | inactive | inactive | – | –
49 | COC(N)=O | inactive | inactive | – | –
50 | C[C@]12CC[C@H]3[C@@H](CCC4=CC(=O)CC[C@@H]43)[C@@H]1CC[C@@H]2O | inactive | inactive | – | –
51 | C=CCO | inactive | inactive | – | –
52 | C[C@H]1[C@H](c2ccc(Cl)cc2)SC(=O)N1C(=O)NC1CCCCC1 | inactive | inactive | – | –
53 | CS(=O)(=O)Cl | inactive | inactive | – | –
54 | O=P(O)(O)c1ccccc1 | inactive | inactive | – | –
55 | O=NN1CCOCC1 | inactive | inactive | – | –
56 | CCN(CC)C(=O)N[C@@H]1C=C2c3cccc4[nH]cc(c34)C[C@@H]2N(C)C1 | inactive | inactive | – | –
57 | O=[N+]([O-])c1cccc(O)c1 | inactive | inactive | – | –
58 | O=C(O)[C@H](O)[C@@H](O)C(=O)O | inactive | inactive | – | –
59 | CCN(CC)CCc1c[nH]c2ccccc12 | inactive | inactive | – | –
60 | CN/C(=N\[N+](=O)[O-])NCC1CCOC1 (stereo not drawn) | inactive | inactive | – | –
61 | O=C(O)CCCc1ccc(N(CCCl)CCCl)cc1 | inactive | inactive | – | –
62 | CCOc1nc(C(Cl)(Cl)Cl)ns1 | inactive | inactive | – | –
63 | CCN(CC)c1nc(C)cc(OP(=S)(OC)OC)n1 | inactive | inactive | – | –
64 | CC1(C)Cc2cccc(O)c2O1 | inactive | inactive | – | –

— PubChem BioAssay (Tox21)
